Inconclusive results are not listed. Activity calls are given as the source filed them. Unless noted, calls come from the whole dose curve; as a rule, active = well fitted curve in the direction sought with a large enough effect in the repeat runs; inconclusive = weak or mixed curves; inactive = no such curve, though single readings can be large; an effect the other way counts as inactive or inconclusive.
How the values were obtained:
[1] = qHTS assay to identify small molecule agonists of the vitamin D receptor (VDR) signaling pathway - cell viability counter screen (AID 743224); note: series mostly up to about 63 µM; nearly all actives have a fitted effect of over 50% in size
Summary of the method: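 VDR-bla cell line, quantitative HTS format; 16 h compound incubation (37C, 5% CO2); ATP-based CellTiter-Glo luminescence measured in the reporter assay wells.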

[2] = qHTS assay to identify small molecule antagonists of the vitamin D receptor (VDR) signaling pathway - cell viability counter screen (AID 743225); note: nearly all actives have a fitted effect of over 50% in size
Summary of the method: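 VDR-bla HEK 293T cells, 4 h pre-incubation at 37C, then compound plus 1-alpha,25-dihydroxyvitamin D3 (3 nM final) for 16 h. After the beta-lactamase FRET read, CellTiter-Glo was added to the same wells; luminescence after 30 min at room temperature.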

[3] = qHTS assay to identify small molecule agonists of the NFkB signaling pathway - cell viability counter screen (AID 1159515; calls by dose curve; note: series mostly up to about 61 µM; nearly all actives have a fitted effect of over 55% in size)
Summary of the method: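 Viability in NFkB-bla ME-180 cells was measured by CellTiter-Glo luminescence, 30 min room temperature, in wells already treated 5 hr with compounds and read for reporter FRET.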

[4] = qHTS assay to identify small molecule agonists of the endoplasmic reticulum stress response signaling pathway (AID 1159516; active = well fitted activation curve with a large enough effect in the signal ratio in the repeat runs, not every such curve was filed as active; the % refers to the signal ratio)
Summary of the method: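 ER stress element reporter (bla) in HeLa. 1,500 cells/well, overnight attachment; 5 hr compound; 2 hr RT substrate; dual-emission fluorescence.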

[5] = qHTS assay to identify small molecule agonists of the endoplasmic reticulum stress response signaling pathway - cell viability counter screen (AID 1159517; calls by dose curve;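 note: HeLa cells carrying an ER stress response element beta-lactamase reporter; series mostly up to about 61 µM; nearly all actives have a fitted effect of over 50% in size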)
Summary of the method: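 Counter-screen wells were identical to the reporter wells. Cells were plated at 1,500 per well and dosed for 5 hr, then read for luminescence 30 min after CellTiter-Glo addition.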

[6] = qHTS assay to identify small molecule antagonists of the retinoid-related orphan receptor gamma (ROR-gamma) signaling pathway - cell viability counter screen (AID 1159520); note: nearly all actives have a fitted effect of over 50% in size
Summary of the method: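 Tet-on ROR gamma CHO cells were given compounds for 2 hr, then doxycycline hyclate at 1 uM final, and incubated 16 hr at 37 C. Viability was measured as ATP content by CellTiter-Glo luminescence.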

[7] = target: Nuclear receptor ROR-gamma (Homo sapiens) (UniProt P51449); assay: qHTS assay to identify small molecule antagonists of the retinoid-related orphan receptor gamma (ROR-gamma) signaling pathway (AID 1159521)
Summary of the method: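 Tet-on RORγ CHO cells carrying a ROR response element–luciferase reporter were pretreated with compounds for 2 h, then induced with 1 uM (final) doxycycline hyclate for 16 h at 37 C. Antagonism was read as decreased ONE-Glo luminescence.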

[8] = qHTS assay to identify small molecule agonists of the AP-1 signaling pathway - cell viability counter screen (AID 1159525; calls by dose curve; note: nearly all actives have a fitted effect of over 55% in size)
Summary of the method: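 AP-1-bla ME-180 cells in Opti-MEM with 0.5% dialyzed FBS, compound exposure 5 h at 37 C in 15-point titration. Viability read in the same wells as ATP content by CellTiter-Glo luminescence, normalised to tetra-n-octylammonium bromide and DMSO controls.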

[9] = qHTS assay to identify small molecule agonists of the AP-1 signaling pathway (AID 1159526; calls by dose curve)
[10] = target: Retinoic acid receptor RXR-alpha (Homo sapiens) (UniProt P19793); assay: qHTS assay to identify small molecule agonists of the RXR signaling pathway (AID 1159527; calls by dose curve; note: nearly all actives have a fitted effect of over 35% in size; note: potency is the fitted concentration of half-maximal effect)
Chain of Retinoic acid receptor RXR-alpha (Homo sapiens) (P19793 whole entry, looked up): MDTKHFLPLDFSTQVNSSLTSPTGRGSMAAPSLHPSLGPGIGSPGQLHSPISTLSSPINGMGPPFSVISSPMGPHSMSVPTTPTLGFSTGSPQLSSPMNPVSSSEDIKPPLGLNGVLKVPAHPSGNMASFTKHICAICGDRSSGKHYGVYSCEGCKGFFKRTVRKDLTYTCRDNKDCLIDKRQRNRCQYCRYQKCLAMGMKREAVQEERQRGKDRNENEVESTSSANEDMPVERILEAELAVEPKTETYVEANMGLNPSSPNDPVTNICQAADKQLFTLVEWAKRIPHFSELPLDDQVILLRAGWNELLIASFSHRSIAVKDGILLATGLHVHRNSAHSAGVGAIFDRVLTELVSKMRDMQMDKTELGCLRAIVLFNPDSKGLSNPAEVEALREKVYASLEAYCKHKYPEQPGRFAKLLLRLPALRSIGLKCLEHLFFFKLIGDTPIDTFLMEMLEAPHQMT
Summary of the method: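 GeneBLAzer RXR-alpha-UAS-bla HEK 293T cells in medium with 2% charcoal-stripped FBS, pre-incubated 5 hr at 37 C, then exposed to compounds 16 hr. Beta-lactamase reporter read by FRET substrate, 2 hr room temperature, 460/530 nm emission.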

[11] = qHTS assay to identify small molecule agonists of the RXR signaling pathway - cell viability counter screen (AID 1159529)
Summary of the method: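 RXR-alpha-UAS-bla HEK 293T cells in medium with 2% charcoal-stripped FBS were preincubated 5 hr, then exposed to compounds for 16 hr at 37 C. Viability was read as CellTiter-Glo luminescence after 30 min at room temperature.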

[12] = qHTS assay to identify small molecule antagonists of the retinoid acid receptor (RAR) signaling pathway - cell viability counter screen (AID 1159551); note: nearly all actives have a fitted effect of over 35% in size
Summary of the method: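 Following overnight attachment, C3RL4 reporter cells received DMSO-dissolved compounds and then retinol (1 uM final). Six hours later at 37 C, ATP content was measured by CellTiter-Glo luminescence.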

[13] = qHTS assay to identify small molecule antagonists of the retinoic acid receptor (RAR) signaling pathway (AID 1159552; note: nearly all actives have a fitted effect of over 50% in size)
Summary of the method: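 RARE-luc C3RL4 cells; cpds + 1 uM (final) retinol, 6 hr, 37 C/5% CO2; luciferase reagent, 30 min RT, luminescence readout. Inhibitors of retinol-driven signal scored.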

[14] = qHTS assay to identify small molecule agonists of the retinoic acid receptor (RAR) signaling pathway (AID 1159553); note: potency is the fitted concentration of half-maximal effect
Summary of the method: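 Cell line C3RL4, RARE luciferase reporter. Treatment: compounds in DMSO, 6 hr, 37 C, 5% CO2, after overnight plating. Detection: luminescence, 30 min RT after reagent.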

[15] = qHTS assay to identify small molecule antagonists of the estrogen related receptor (ERR) signaling pathway - cell viability counter screen (AID 1224818);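 note: series mostly up to about 46 µM; viability measured after 17.5 h of compound exposure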
Summary of the method: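 Here, ERR cells are plated at 2,000 cells per well, allowed 6 h to attach, and treated with compounds in DMSO for 17.5 h at 37 C. CellTiter-Fluor is then added and fluorescence read after 30 min.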

[16] = qHTS assay to identify small molecule antagonists of the estrogen related receptor signaling pathway with the pleiotropic PPARgamma coactivator (PGC) cell viability counter screen (AID 1224822;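 note: series mostly up to about 46 µM; viability read after 17.5 h compound exposure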)
Summary of the method: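 qHTS format, DMSO compound stocks pin-transferred onto PGC/ERR cells 6 h after plating; 17.5 h exposure at 37 C, then CellTiter-Fluor fluorescence.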

Measured: Potency

C=C(C)C(=O)OCC1CCCO1 (stereo unspecified)
inactive: [1] | [2] | [3] | [4] | [5] | [6] | [7] | [8] | [9] | [10] | [11] | [12] | [13]

O=C(O)c1cn(C2CC2)c2cc(N3CCNCC3)c(F)cc2c1=O
inactive: [3] | [4] | [5] | [6] | [7] | [8] | [9] | [10] | [11] | [12]

[Ca+2]
inactive: [1] | [3] | [4] | [5] | [6] | [7] | [8] | [9] | [10] | [11] | [12] | [14]

NO
inactive: [1] | [2] | [3] | [4] | [5] | [6] | [7] | [8] | [9] | [11] | [12] | [14] | [15] | [16]
active: [10] 44.5 µM

CCN(Cc1ccccc1)c1ccccc1
inactive: [1] | [2] | [3] | [4] | [5] | [6] | [7] | [8] | [9] | [10] | [11] | [12] | [14]

CC(C)COC(=O)c1ccc(N)cc1
inactive: [1] | [2] | [3] | [4] | [5] | [6] | [7] | [8] | [9] | [10] | [11] | [12]
active: [14] 18.8 µM

CC(=O)c1ccccc1[N+](=O)[O-]
inactive: [1] | [2] | [3] | [4] | [5] | [6] | [7] | [8] | [9] | [10] | [11] | [12] | [14]

N[C@@H](CCC(=O)O)C(=O)O
inactive: [1] | [2] | [3] | [4] | [5] | [6] | [7] | [8] | [9] | [10] | [11] | [12] | [15] | [16]

CCC(C)(CN(C)C)OC(=O)c1ccccc1 (stereo unspecified)
inactive: [1] | [2] | [3] | [4] | [5] | [6] | [7] | [8] | [9] | [10] | [11] | [12] | [14]
